G9a block = blocks human histone lysine methyltransferase G9a. Q96KQ7. G9a H3K9 monomethylation, AlphaScreen, 2 h. Potency, µM (top dose mostly 102 µM), for the others: at the highest dose activity, negative = inhibition, most hits filed as inhibitors. 350,000 tested, 8.8% active. AID 504332; further: on the % scale 0 is the no-effect control and ±100 the full control effect; nearly all actives have a fitted effect of over 75% in size
Target sequence (Q96KQ7 913-1193 limits assumed): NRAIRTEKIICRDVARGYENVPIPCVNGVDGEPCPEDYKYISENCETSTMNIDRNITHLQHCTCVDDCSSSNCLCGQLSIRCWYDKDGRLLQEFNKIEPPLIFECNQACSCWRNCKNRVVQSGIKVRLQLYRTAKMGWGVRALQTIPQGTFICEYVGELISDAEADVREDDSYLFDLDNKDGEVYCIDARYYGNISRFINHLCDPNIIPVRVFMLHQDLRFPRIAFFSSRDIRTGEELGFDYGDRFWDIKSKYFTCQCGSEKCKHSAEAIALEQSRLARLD
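Enzyme 20 nM + cpd, 15 min RT; add b-H3K9 pep 500 nM / SAM 20 uM; 2 h RT; anti-H3K9me1 Ab 0.5 ug/mL + SA donor / anti-rabbit acceptor beads 20 ug/mL each, 10 min; AlphaScreen read.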
L3MBTL1 block = L3MBTL1 (human) inhibition. AID 485360. 230,000 tested, 0.66% active. Q9Y468. Potency, µM (top dose mostly 57.1 µM), without a hit: top-dose activity, negative = inhibition, usual class: inhibitors. AlphaScreen L3MBTL1–H3K9me1 peptide binding; further: on the % scale 0 is the no-effect control and ±100 the full control effect; nearly all actives have a fitted effect of over 60% in size
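AlphaScreen assay: L3MBTL1 (50 nM final) was preincubated 30 min at room temperature with biotinylated H3(1-15)K9me1 peptide (75 nM final), then 30 min with library compounds; streptavidin donor and nickel chelate acceptor beads (10 ug/mL final) added, 30 min dark.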
HP1b chromo inh = inhibitors of HP1-beta chromodomain binding to methylated histone tails | AID 540317 | Potency, µM (titrated, usually from 114 µM), for the others: at the highest dose activity change, negative = inhibition, most hits filed as inhibitors | 390,000 tested, 0.56% active | AlphaScreen HP1-beta / biotin-H3K9me3 peptide binding | P83916; further: nearly all actives have a fitted effect of over 70% in size
Target sequence (P83916 whole entry, looked up): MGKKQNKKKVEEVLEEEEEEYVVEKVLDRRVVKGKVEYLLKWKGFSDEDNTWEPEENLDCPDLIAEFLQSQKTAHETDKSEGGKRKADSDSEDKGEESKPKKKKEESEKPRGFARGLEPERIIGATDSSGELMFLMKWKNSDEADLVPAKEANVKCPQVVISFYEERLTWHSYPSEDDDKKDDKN
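AlphaScreen: HP1-beta (50 nM) preformed 30 min with biotin-H3(1-18)K9me3 peptide (50 nM) in PBS pH 7.4, 0.01% Tween-20. Compound added for 30 min at RT, then streptavidin donor/nickel chelate acceptor beads (10 ug/mL) for 30 min.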
JMJD2A Tudor = blocks the human JMJD2A Tudor domain | AlphaScreen JMJD2A-Tudor / H3K4me3 peptide binding | AID 504339 | O75164 | Potency, µM (series often up to 114 µM), for inactives: at the highest dose activity change, negative = inhibition, usual class: inhibitors | 390,000 tested, 4.4% active; further: on the % scale 0 is the no-effect control and ±100 the full control effect; nearly all actives have a fitted effect of over 50% in size
BAZ2B inh = inhibitors of human BAZ2B bromodomain. Potency, µM (series often up to 114 µM), for the others: at the top dose activity change, negative = inhibition, usual class: inhibitors. Q9UIF8. 360,000 tested, 4.4% active. AlphaScreen BAZ2B-H3K14Ac peptide displacement; further: on the % scale 0 is the no-effect control and ±100 the full control effect; nearly all actives have a fitted effect of over 60% in size
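Inhibition is scored as reduced AlphaScreen emission. The BAZ2B/b-H3(5-23)K14Ac complex (50 nM each) in PBS pH 7.4, 0.01% Tween-20 meets compound (up to 110 uM) for 30 min at RT before bead addition.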
* = called active by the depositor; ? = inconclusive; . = no result shown; ! = a repeat was not active; [ ] = dose if it differs, or a comment. Compounds with a hit are over-represented: about 11% of the library has one in this group of screens. The call rests on the fitted dose curve; in most records, active means well fitted inhibition curve with a large enough effect; inconclusive means small, poorly fitted or top-dose-only effect; inactive means no such curve, though single readings can be large or run the other way. Potency means the concentration at half of the fitted maximal effect.

SMILES	G9a block	L3MBTL1 block	HP1b chromo inh	JMJD2A Tudor	BAZ2B inh
OCc1cnc[nH]1	12µM*!	4%	10%	?	-24%
Cc1ccccc1-n1c(C)cc(/C=C2/C(=O)NC(=O)N(Cc3ccco3)C2=O)c1C	?	-10%	-11%	28µM*	?
CCN1CCN(c2ccc([N+](=O)[O-])cc2C=C2C(=O)NC(=O)NC2=O)CC1	?	3%	?	-11%	1%
O=C(Nc1nnc(-c2ccco2)o1)c1cccc2ccccc12	9%	18%	32%	?	?
CSc1ccc(CN2CCN(C(=O)Cc3ccccc3)CC2)cc1	.	.	?	20µM*	.
C#C[C@]1(O)CC[C@H]2[C@@H]3CCC4=CC(=O)CCC4(C)[C@H]3CCC21C (stereo partly specified)	-30%[59 µM]	.	.	.	.
Cc1cccc(N(CC(=O)NCCSc2ccc(Cl)cc2)S(=O)(=O)c2ccccc2)c1C	-50%[59 µM]	.	41%	4%	-1%
CCOP(=O)(CN(CC)CCNP(=O)(OCC)OCC)OCC	50µM*	6%	17%	?	12%[57.1 µM]
C#CCN1CC(=O)N(COC(=O)[C@@H]2[C@@H](C=C(C)C)C2(C)C)C1=O	35%[59 µM]	.	.	.	.
Cc1cc(C=C2C(=O)NC(=S)NC2=O)c(C)n1C1CCCC1	45µM*	-20%	25%	-23%	79µM*
CN1C(=O)C(=Cc2cn(CC(=O)N3CCCC3)c3ccccc23)C(=O)N(C)C1=O	28µM*	.	5%	-16%	-21%
COC(=O)C1=C(C)NC(C)=C(C(=O)OC)C1c1ccccc1[N+](=O)[O-]	3µM*	-16%	?	?	40µM*
Cc1cc(/C=C2\C(=O)NC(=O)N(c3cccc(F)c3)C2=O)c(C)n1-c1ccc(C(=O)O)c(Cl)c1	35µM*	?	4%	-35%	?
Cc1c(N=Cc2c(O)n(C)c(=O)[nH]c2=O)c(=O)n(-c2ccccc2)n1C	2%	-3%	25%	-20%	-1%
COc1ccc(NC(=O)C2C3CCC(O3)C2C(=O)O)c(OC)c1 (stereo unspecified)	10µM*	2%	0%	-36%	-16%
CC1(C)C2CC=C(CN3CCC(O)CC3)C1C2 (stereo unspecified)	?	-11%[11.4 µM]	-21%	3.5µM*	?
COc1ccccc1N1CCN(Cc2ccc(Br)s2)CC1	-2%[12.7 µM]	-17%	?	0.89µM*	50µM*
Oc1cc2c(cc1O)[C@H]1c3ccccc3CNC1CC2 (stereo partly specified)	0.5µM*	.	.	.	.
Cn1c(O)c(C=NC2CCN(Cc3ccccc3)CC2)c(=O)n(C)c1=O	19%[59 µM]	5%	22%	7%	-6%
COc1cc2c(cc1/C=C/[N+](=O)[O-])OCO2	?	.	44%	-23%	-30%
O=[N+]([O-])c1cc(I)c(O)c(I)c1	6%[59 µM]	.	.	.	.
COc1ccc2c(c1)CC1(CN2C)C(=O)NC(=O)N(c2ccc(C)cc2)C1=O (stereo unspecified)	?	.	49%	-8%	?
Clc1ccc([C@@H](OCCN2CCCCC2)c2ccccc2)cc1	5%[21.5 µM]	.	.	.	.
CC(C)N1CCN(Cc2cccc([N+](=O)[O-])c2)CC1	3.5µM*	.	?	0.89µM*	50µM*
C(=C\c1ccccc1)/CN1CCN(CCOC(c2ccccc2)c2ccccc2)CC1	11µM*	.	.	.	.
SMILES	G9a block	L3MBTL1 block	HP1b chromo inh	JMJD2A Tudor	BAZ2B inh
CC(C)N1C(=O)CC2(CC[N+](C)(CCOC(=O)C(O)(c3ccccc3)c3ccccc3)CC2)C1=O (stereo unspecified)	40µM*	-3%	46%	-5%	-24%
c1csc(CN2CCC3(CCNCC3)CC2)n1	4%[12.7 µM]	.	.	.	.
CCOC(=O)/C=C(C)/C=C/CC(C)CCCC(C)C (stereo unspecified)	2%[12.7 µM]	.	.	.	.
[Li+]	6%[59 µM]	.	.	.	.
CSc1ccc(C(=O)C2CCCN(Cc3cc4ccccc4[nH]3)C2)cc1 (stereo unspecified)	16µM*	-10%	?	11µM*	20µM*
CN1C(=O)C(=Cc2cn(CC#N)c3ccccc23)C(=O)N(C)C1=O	-17%	.	29%	-18%	-5%
C[N+]1(C)[C@@H]2CC[C@H]1CC(OC(=O)[C@@H](CO)c1ccccc1)C2 (stereo partly specified)	7.9µM*!	.	-9%	?	-16%
Cc1ccc2c(c1)CC1(CN2C)C(=O)NC(=O)N(C(C)C)C1=O (stereo unspecified)	32µM*	-9%	-6%	6%[57.1 µM]	6%
O=C(O)C1Cc2ccccc2N2CCCC12 (stereo unspecified)	40µM*	.	83%	-19%	-24%
CCn1c(C)cc(/C=C2\C(=O)NC(=O)N(c3ccccc3C)C2=O)c1C	?	-14%	31%	-3%	-34%
O=C(/C=C/c1ccc(Br)cc1)NC(=S)N1C[C@H]2C[C@H](C1)c1cccc(=O)n1C2	50µM*	8%	11%	-31%	-11%
C[C@H](N)CN1CCc2ccc(Br)cc21	45µM*	.	13%	-25%	.
COc1ccc(N2CCN(CCCN)CC2)cc1	.	.	?	10µM*	.
Cc1ccc(N2C(=O)NC(=O)/C(=C\C=C\c3ccco3)C2=O)cc1	35µM*	.	14%	-24%	-33%
COc1ccc(CCN)cc1	32%[59 µM]	.	.	.	.
O=C1NC(=O)N(Cc2ccco2)C(=O)/C1=C/C=C/c1ccco1	-175%[59 µM]	.	11µM*	35µM*	32µM*
CCCCCCCCCCCCCC(=O)OC1C(C)[C@@]2(O)C(C=C(CO)C[C@]3(O)C(=O)C(C)=C[C@H]23)[C@@H]2C(C)(C)[C@]12OC(C)=O (stereo partly specified)	-31%[2.33 µM]	.	.	.	.
CCCCCSc1cc(OC)c(CCN)cc1OC	-13%[59 µM]	-2%	-31%	?	?
CCCCCCn1c(O)c(C=Nc2ccccc2N2CCOCC2)c(=O)[nH]c1=S	-38%	1%	59%	-7%	-13%

Screening data from PubChem.
